# Data: publication PMC10163288
# Not all results are given here. How many sequences the whole screen found active is unknown. Values without a mark were called inactive.
# B1: il10ra_site1_normal_mot_HHH_b2_00479_000000091_0001_1_12_H_._HHH_b2_03388_af2_0001_0000400024_0000002_0 (protein)
# chain: SSSSTEENDEVYKLIREALELMARGNPEEARKVLEEAEEILEELNNRVLLFNVRFLLRELGSSSS
# B2: il10ra_site1_normal_mot_HHH_b1_05056_000000217_0001_1_20_H_._HHH_b2_04661_af2_0001_0000500034_0000002_0 (protein)
# chain: SSSSDEEELEELLEKLEELAEKGDRERFLELVLRLSELIFRLGDKEALQRLWELVREFLRRSSSS
# B3: il10ra_site1_normal_mot_HHH_b2_02337_000000026_0001_38_52_H_._HHH_b2_04776_0001_0000200023_0000003_0 (protein)
# chain: SSSSSSEEEEEIEELLEQLERAKSDEEISEVALRLVRLIWELNNQELLQRLWEIVKRLASSSSSS
# B4: il10ra_site1_normal_mot_HHH_b2_04274_000000146_0001_1_19_H_._5a9ba470ffdefe7bbe7d066b6a6aec3b_0001_af2_0001_0000200013_0000001_1_af2pred_0001 (protein)
# chain: NELVKAIRLLLQRFADDPEVLRVLRRILKLSLEDPEEAVELLLELAEKLGDPEVEELAREVERRR
# B5: il10ra_site1_sap_16_mot_HHH_b2_08144_af2_000000046_0001_38_52_H_._HHH_b2_08331_0001_0000200020_0000002_0_0001 (protein)
# chain: SSSSNAAEYLVRQALRAARLAKENNDPELVKRALEIAERIAENANDPELKELVEEVEEELESSSS
# B6: il10ra_site1_normal_mot_HHH_b1_05326_000000242_0001_1_20_H_._HHH_b2_08124_0001_0000100011_0000002_0 (protein)
# chain: SSSSSSDEFLRLLRRIFRLLLRGNPEEAQELLEELEELAEELNDPAARRAVEILKEAASSSSSSS
# B7: il10ra_site1_normal_mot_HHH_b1_02809_af2_000000277_0001_40_57_H_._HHH_b2_07682_0001_0000300022_0000001_0_af2pred_0001 (protein)
# chain: SSSSSRDEEAVRRALRLAKWLREAGDEEAVRKYLKAAKILAKRIGDPELEELVERVEEHLSSSSS
# B8: il10ra_site1_normal_mot_HHH_b2_00273_000000062_0001_23_39_H_._HHH_b2_06821_0001_0000300032_0000001_0 (protein)
# chain: SSSSEIEEFIEEVEERVRELVERGDTEEALQLLWEAAKLVAENNDEEALRILMELLRLVFRSSSS
# B9: il10ra_site1_normal_mot_HHH_b2_01235_000000294_0001_1_18_H_._HHH_b1_05611_0001_0000600040_0000001_0_af2pred_0001 (protein)
# chain: SSSSDVTERVLELLREALKLLKDGNPEEAREVLEEAEELAEEGNDELLRHLIEFAQEEIDSSSSS
# B10: il10ra_site1_sap_16_mot_HHH_b2_03220_af2_000000223_0001_23_40_H_._HHH_b1_06161_af2_0001_0000300008_0000002_0_0001 (protein)
# chain: SSSSSSDEEAAELIREISKVLAEGDRERVEELLEELEKLAEELGDPAARIYVEFVKQLLSSSSSS
# B11: il10ra_site1_sap_21_mot_HHH_b1_05357_000000034_0001_23_39_H_._HHH_b2_05349_0001_0000600054_0000001_0_0001_af2pred_0001 (protein)
# chain: SSSSNREQRVAELLARALRAAAEGNPEEAERLLEEARELAEELNDEELERAIEILKRYVERSSSS
# B12: il10ra_site1_sap_23_mot_0eddeacbb14b769e73e254714f31e2f9_0001_af2_000000127_0001_37_51_H_._HHH_b1_00538_0001_0000500024_0000001_0_0001 (protein)
# chain: SSSSSEEEEKAKELIELLEELAKEGDPEEFNRVALEAVRLVLELGDAELLRELWELFKSVSSSSS
# B13: il10ra_site1_normal_mot_HHH_b1_08477_000000091_0001_40_57_H_._HHH_b1_03479_0001_0000200016_0000001_0 (protein)
# chain: SSSSSEEEERVRQALRFAEALYKSGNPEAAESLLRVLVQSLRRLGNEELVELVEQVLEELNSSSS
# B14: il10ra_site1_normal_mot_8756ee2cf497b5429c717dfc0c0bcfd6_0001_000000186_0001_1_13_H_._HHH_b2_04770_af2_0001_0000400016_0000001_0_af2pred_0001 (protein)
# chain: SSSSSSDEELKRVQELIRRAAKITDEEELREVLEEAKELAEELGNEILRVIVEFLLELMTSSSSS
# B15: il10ra_site1_sap_15_mot_HHH_b2_04646_000000019_0001_1_20_H_._HHH_b1_08112_af2_0001_0000300009_0000001_0_0001 (protein)
# chain: SSSSDVEEEVEELLEQAEELARRGNPEEAYKLLKEAAELASEANDPELQRLVVEVSRRVIGSSSS
# B16: il10ra_site1_sap_24_mot_HHH_b1_04771_000000013_0001_40_56_H_._HHH_b2_02918_af2_0001_0000100007_0000001_0_0001 (protein)
# chain: SSSSDDEERVKQAIRFARWLLENGDKEAAKRIVEAAQDIARKGGNEELVQELEELEEEIKSSSSS
# B17: il10ra_site1_sap_20_mot_HHH_b1_04573_000000273_0001_43_57_H_._HHH_b2_07679_0001_0000100005_0000002_0_0001 (protein)
# chain: SSSSSDENEEIYRLLREAAEALANGNPEEAREIVEQAVELAEEANSQVLLFNAEYLLRQINSSSS
# B18: il10ra_site1_sap_24_mot_HHH_b1_00999_000000080_0001_41_55_H_._HHH_b1_05694_af2_0001_0000300017_0000001_0_0001_af2pred_dldesign_0_af2pred (protein)
# chain: SSSSDPQRVVELIHEANRLVDEGRLDEAERLLEEALRLARAADDAELAAAVEKALAFVRSLSSSS
# B19: il10ra_site1_normal_mot_HHH_b1_00999_000000080_0001_41_55_H_._HHH_b1_02815_0001_0000700030_0000002_0 (protein)
# chain: SSSSDEEEERSKELLEELEELLRRGDQHRFLRLLQHIVRFAFEVSDEELLHEVWRLAREFGSSSS
# B20: il10ra_site1_normal_mot_HHH_b1_05357_000000034_0001_23_39_H_._HHH_b2_00878_af2_0001_0000100001_0000001_0_af2pred_0001 (protein)
# chain: SSSSSSDLEEEVEKLLEEAEKIEDQLRLAYVLTRAYAVANRLNDPELRELIREVAKKLSSSSSSS
# B21: il10ra_site1_normal_mot_0cd074c2d6d3de76f1399c5a775575d2_0001_1_af2_000000000_0001_16_30_H_._a6da520ff4a02840130205282d0b8d49_0001_0001_0000200007_0000001_0_af2 … (protein)
# chain: SREQAILYAAIVASGGDEDRIEHLLEIYYEFTGDPAVKEVLERLRAAKAAGIPAEELLKQLEAEN
# B22: il10ra_site1_sap_20_mot_HHH_b1_01886_000000262_0001_1_18_H_._HHH_b1_05552_af2_0001_0000500031_0000001_0_0001_af2pred_dldesign_0_af2pred (protein)
# chain: SSSSSDLAAVLAEAEALFARSKTVSPEEKEVILQRIVDLALKHENLEVAKLANELLKELSSSSSS
# B23: il10ra_site1_sap_25_mot_2c1a291787c6f40772924d4e9068d803_0001_af2_000000187_0001_34_48_H_._HHH_b2_07308_af2_0001_0000400007_0000002_0_0001_af2pred_0001 (protein)
# chain: SSSSSTREEVIKRVIELLREARRIEDPEEREEVLEEAHRLAEEGNNELLKFIVESLERKLSSSSS
# B24: il10ra_site1_sap_16_mot_HHH_b2_06643_000000103_0001_1_18_H_._HHH_b2_07694_0001_0000100008_0000001_0_0001_af2pred_0001 (protein)
# chain: SSSSSSEEEELAELALRLLVEALQHGDPELREEIKELIEEAEKVGDERVVRLLRAALRALSSSSS
# B25: il10ra_site1_normal_mot_8756ee2cf497b5429c717dfc0c0bcfd6_0001_000000186_0001_1_13_H_._HHH_b2_05079_af2_0001_0000100002_0000002_1_af2pred_dldesign_0_af2pred (protein)
# chain: SSSSSSELEELKNLIKEIAELLYEGKPEEARELLEKAEELAKKLGNKTALATLDYLRRQIESSSS
# B26: il10ra_site1_sap_25_mot_HHH_b2_05323_000000159_0001_1_18_H_._HHH_b1_08298_af2_0001_0000500034_0000001_0_0001 (protein)
# chain: SSSSDEELQEAFELLREAVEALLDGNPEEAEKLLEEARKLAEEAGNRLLRWQIEWLLEKVRSSSS
# B27: il10ra_site1_normal_mot_HHH_b2_00441_000000147_0001_1_18_H_._HHH_b1_04947_af2_0001_0000200007_0000001_0_af2pred_0001 (protein)
# chain: SSSSDEYLKKAIRALFRAIKRAIELGDEEVVRLALKDLRFLAREHNDEEAEELLKELEELLSSSS
# B28: il10ra_site1_normal_mot_HHH_b2_00984_000000042_0001_1_20_H_._HHH_b2_07534_0001_0000600066_0000001_1 (protein)
# chain: SSSSDEEEKRLEELLEEVRELLERGDPERAARLAQELLRHIFRASDEEALQELWELIKREASSSS
# Molecular target: il10ra, Q13651
# Sequence (Q13651 whole entry): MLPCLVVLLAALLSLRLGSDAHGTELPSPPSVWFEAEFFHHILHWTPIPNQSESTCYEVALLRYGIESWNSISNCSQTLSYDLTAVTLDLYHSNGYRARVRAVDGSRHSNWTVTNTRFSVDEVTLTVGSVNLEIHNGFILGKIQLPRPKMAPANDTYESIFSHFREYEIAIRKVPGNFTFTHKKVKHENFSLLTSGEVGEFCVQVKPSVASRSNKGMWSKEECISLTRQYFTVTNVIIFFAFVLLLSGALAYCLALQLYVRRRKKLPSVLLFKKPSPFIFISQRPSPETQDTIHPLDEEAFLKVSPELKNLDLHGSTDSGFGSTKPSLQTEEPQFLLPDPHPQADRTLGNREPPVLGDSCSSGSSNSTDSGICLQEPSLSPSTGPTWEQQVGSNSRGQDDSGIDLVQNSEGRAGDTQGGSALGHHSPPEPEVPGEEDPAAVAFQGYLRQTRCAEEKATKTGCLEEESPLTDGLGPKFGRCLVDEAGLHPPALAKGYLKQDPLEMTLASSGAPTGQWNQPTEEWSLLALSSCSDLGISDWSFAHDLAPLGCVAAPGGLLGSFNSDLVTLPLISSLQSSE
# Assay: yeast display titration
row,Binder,apparent Kd
1,B1,no binding seen
2,B2,no binding seen
3,B3,no binding seen
4,B4,no binding seen
5,B5,no binding seen
6,B6,no binding seen
7,B7,no binding seen
8,B8,no binding seen
9,B9,no binding seen
10,B10,no binding seen
11,B11,no binding seen
12,B12,no binding seen
13,B13,no binding seen
14,B14,no binding seen
15,B15,no binding seen
16,B16,no binding seen
17,B17,no binding seen
18,B18,no binding seen
19,B19,no binding seen
20,B20,no binding seen
21,B21,no binding seen
22,B22,no binding seen
23,B23,no binding seen
24,B24,no binding seen
25,B25,no binding seen
26,B26,no binding seen
27,B27,no binding seen
28,B28,no binding seen
